Measurements: PubChem BioAssay
“And” between values parts separate entries of the source, which are not always exact repeats. Identical values can stand only once. Inconclusive results are not listed. The source made the active and inactive calls.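 Rule for the calls, unless noted: active = normalized viability below 100% at a tested concentration; inactive = the rest.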

Columns and labels:
[1] = EMT-state selective cytotoxicity in co-culture – imaging, PC-3E GFP, TEM4-18 mCherry, primary screen (AID 1345086;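 active = compounds killing one labelled cell type while sparing the other, by normalised counts and ratio limits, not self-fluorescent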;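 for all read-outs here: cells exposed to compound for 72 h before imaging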;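 for red/green cell ratio (normalised): normalised mesenchymal count divided by normalised epithelial count so high means epithelial killing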); conditions: PC-3E GFP / TEM4-18 mCherry co-culture, imaging cell counts, at 1 µM; for red/green cell ratio (normalised): actives lie on both sides, counts scaled to control wells, 1 = unselective
[2] = viability loss in pontine glioma line – cell-based, SU-DIPG-XVII, MIPE5.0, CellTiter-Glo, qHTS, dose response (AID 1347060; cut-off not given, nearly all actives have AC50 up to about 26 µM); conditions: CellTiter-Glo ATP luminescence
[3] = viability loss in pontine glioma line – cell-based, SU-DIPG-XIII, MIPE4.0, CellTiter-Glo, qHTS, dose response (AID 1347061; cut-off not given, nearly all actives have AC50 up to about 37 µM;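 note: cells exposed to compound for 48 hours before readout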); conditions: CellTiter-Glo ATP luminescence
[4] = viability loss in pontine glioma line – cell-based, JHH-DIPG-1, MIPE4.0, CellTiter-Glo, qHTS, dose response (AID 1347062; cut-off not given, nearly all actives have AC50 up to about 27 µM); conditions: JHH-DIPG-1 viability, CellTiter-Glo ATP luminescence
[5] = viability loss in pontine glioma line – cell-based, SU-DIPG-IV, MIPE4.0, CellTiter-Glo, qHTS, dose response (AID 1347063; cut-off not given, nearly all actives have AC50 up to about 30 µM;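 note: compound exposure lasted 48 hours before the viability readout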); conditions: CellTiter-Glo ATP luminescence
[6] = viability loss in pontine glioma line – cell-based, SU-DIPG-XIII, MIPE5.0, CellTiter-Glo, qHTS, dose response (AID 1347064; cut-off not given, nearly all actives have AC50 up to about 23 µM); conditions: CellTiter-Glo ATP luminescence
[7] = viability loss in pontine glioma line – cell-based, SU-DIPG-XXV, MIPE5.0, CellTiter-Glo, qHTS, dose response (AID 1347065; cut-off not given, nearly all actives have AC50 up to about 26 µM;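 note: cells exposed to compound for 48 hours before ATP readout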); conditions: CellTiter-Glo ATP luminescence
[8] = growth inhibition of DIPG cells – cell-based, MIPE4.0 library, CellTiter-Glo luminescence, qHTS (AID 1347066; cut-off not given, nearly all actives have AC50 up to about 30 µM;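 note: cells exposed to compound for 48 hours before readout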); conditions: SU-DIPG-VI viability, CellTiter-Glo ATP luminescence
[9] = JHH-DIPG-1 glioma cell viability, MIPE5.0 library, CellTiter-Glo luminescence, qHTS (AID 1347067; cut-off not given, nearly all actives have AC50 up to about 26 µM;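 note: cells exposed to compound for 48 hours before readout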); conditions: JHH-DIPG-1 glioma viability, CellTiter-Glo ATP luminescence
[10] = growth inhibition of DIPG cells – cell-based, MIPE5.0 library, qHTS (AID 1347068; cut-off not given, nearly all actives have IC50 up to about 30 µM); conditions: SU-DIPG-XXV viability
[11] = viability loss with induced miR-34 in A549 – imaging, A549 dox-inducible miR-34, nuclei and caspase counts, primary screen (AID 1347080;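 active = compounds whose cell count with miR-34 switched on is under 0.7 times the count with it off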); conditions: A549 miR-34 inducible, Hoechst nuclei count, 48 h
[12] = compounds altering HSF1 focus formation in cells – imaging, Selleck Cancer Library (AID 1347162; in the data active = plate-normalised HSF1 focus index below about 0.46); conditions: human cells, HSF1 nuclear foci imaging, at 10 µM; SSMD: measured here: HSF1 foci SSMD mean; cell count: measured here: cell number; plate-normalised HSF1 focus index: stronger effect = lower value
[13] = MELAS cybrid and Rieske KO viability enhancers – cell-based, MELAS cybrids, Rieske KO mouse fibroblasts, CellTiter-Glo, primary screen (AID 1508586;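 active = mean z-score across replicates of 1.96 or higher in either the MELAS or the Rieske mutant cell line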;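 note: z relative to plate mean and SD of compound and empty wells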); conditions: low glucose
[14] = drug combination growth inhibition, ovarian cancer – cell-based, oncology-focused library, rucaparib conditional, profiling panel (AID 1508598); conditions: patient-derived ovarian cancer cells, CellTiter-Glo viability, 144 h, stronger effect = lower value
[15] = tested on: Aerobactin synthetase IucA (Klebsiella pneumoniae); assay: inhibition of K. pneumoniae IucA enzyme – biochemical, Tocris library, absorbance (AID 1345561; call rule not given here;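 note: 100% = enzyme without compound and 0% = no enzyme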); conditions: purified IucA enzyme assay, absorbance (OD) read-out; stronger effect = lower value;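 tested at 8 µM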
[16] = blockers of cellular phospholipid synthesis – cell-based, LOPAC library, screen 4, primary screen (AID 1347384; call rule not given here); conditions: animal cells, phospholipid biosynthesis inhibition screen; at 10 µM
[17] = measured here: epithelial PC-3E GFP cell survival
[18] = measured here: mesenchymal TEM4-18 mCherry cell survival
[19] = stronger effect = lower value, cell number ratio, induced over uninduced
[20] = measured here: relative caspase fold change +Dox/-Dox
[21] = measured here: total cells with miR-34 induction, stronger effect = lower value
[22] = measured here: total cells without miR-34 induction
[23] = MELAS cybrid survival, CellTiter-Glo 48 h, stronger effect = higher value
[24] = Rieske KO mouse fibroblast survival, CellTiter-Glo 72 h

Cc1nc(-c2ccc(OCC(C)C)c(C#N)c2)sc1C(=O)O
1.2: SSMD [12]
6840: cell count [12]
inactive: red/green cell ratio (normalised) [1] 1 | outcome [2] | outcome [3] | outcome [4] | outcome [5] | outcome [6] | outcome [7] | outcome [8] | outcome [9] | outcome [10] | fold change [11, 19] 0.998 and 0.915 | plate-normalised HSF1 focus index [12] 1.06 | z-score [13, 23] 0.976 | viability ([14]; at 0.000305 µM, OCI-C5x cells, with rucaparib 10 µM, 100% = cells with rucaparib alone) 118% | viability ([14]; at 0.000305 µM, OCI-C5x cells, without rucaparib) 111% | viability ([14]; at 0.00122 µM, OCI-C5x cells, with rucaparib 10 µM, 100% = cells with rucaparib alone) 115% | viability ([14]; at 0.00122 µM, OCI-C5x cells, without rucaparib) 122% | viability ([14]; at 0.00122 µM, OCI-P5x cells, with rucaparib 20 µM, 100% = cells with rucaparib alone) 102% | viability ([14]; at 0.00488 µM, OCI-C5x cells, with rucaparib 10 µM, 100% = cells with rucaparib alone) 112% | viability ([14]; at 0.00488 µM, OCI-C5x cells, without rucaparib) 109% | viability ([14]; at 0.00488 µM, OCI-P5x cells, with rucaparib 20 µM, 100% = cells with rucaparib alone) 109% | viability ([14]; at 0.00488 µM, OCI-P5x cells, without rucaparib) 100% | viability ([14]; at 0.0195 µM, OCI-C5x cells, with rucaparib 10 µM, 100% = cells with rucaparib alone) 111% | viability ([14]; at 0.0195 µM, OCI-C5x cells, without rucaparib) 110% | viability ([14]; at 0.0195 µM, OCI-P5x cells, with rucaparib 20 µM, 100% = cells with rucaparib alone) 105% | viability ([14]; at 0.0195 µM, OCI-P5x cells, without rucaparib) 104% | viability ([14]; at 0.0781 µM, OCI-C5x cells, with rucaparib 10 µM, 100% = cells with rucaparib alone) 109% | viability ([14]; at 0.0781 µM, OCI-C5x cells, without rucaparib) 112% | viability ([14]; at 0.0781 µM, OCI-P5x cells, with rucaparib 20 µM, 100% = cells with rucaparib alone) 104% | viability ([14]; at 0.0781 µM, OCI-P5x cells, without rucaparib) 108% | viability ([14]; at 0.313 µM, OCI-C5x cells, with rucaparib 10 µM, 100% = cells with rucaparib alone) 110% | viability ([14]; at 0.313 µM, OCI-C5x cells, without rucaparib) 109% | viability ([14]; at 0.313 µM, OCI-P5x cells, without rucaparib) 109% | viability ([14]; at 1.25 µM, OCI-C5x cells, with rucaparib 10 µM, 100% = cells with rucaparib alone) 108% | viability ([14]; at 1.25 µM, OCI-C5x cells, without rucaparib) 118% | viability ([14]; at 1.25 µM, OCI-P5x cells, with rucaparib 20 µM, 100% = cells with rucaparib alone) 102% | viability ([14]; at 1.25 µM, OCI-P5x cells, without rucaparib) 109% | viability ([14]; at 5 µM, OCI-C5x cells, with rucaparib 10 µM, 100% = cells with rucaparib alone) 118% | viability ([14]; at 5 µM, OCI-C5x cells, without rucaparib) 134% | viability ([14]; at 5 µM, OCI-P5x cells, with rucaparib 20 µM, 100% = cells with rucaparib alone) 103% | viability ([14]; at 5 µM, OCI-P5x cells, without rucaparib) 108%
active: viability ([14]; at 0.000305 µM, OCI-P5x cells, with rucaparib 20 µM, 100% = cells with rucaparib alone) 91.2% | viability ([14]; at 0.000305 µM, OCI-P5x cells, without rucaparib) 99.9% | viability ([14]; at 0.00122 µM, OCI-P5x cells, without rucaparib) 99.6% | viability ([14]; at 0.313 µM, OCI-P5x cells, with rucaparib 20 µM, 100% = cells with rucaparib alone) 97.1%
8880 and 8080: cell count [11, 22]
0.915 and 0.811: fold change [11, 20]
1.08: normalised cell number [1, 17] | normalised cell number [1, 18]
0.13: z-score [13, 24]
8870 and 7400: cell count [11, 21]

CC1(C)NC(=O)N(c2ccc([N+](=O)[O-])c(C(F)(F)F)c2)C1=O
inactive: red/green cell ratio (normalised) [1] 1.15 | remaining activity [15] 120% | outcome [4] | outcome [5] | outcome [6] | outcome [7] | outcome [8] | outcome [9] | outcome [10] | outcome [16] | z-score [13, 23] 1.34
1.25: normalised cell number [1, 17]
1.43: normalised cell number [1, 18]
-0.252: z-score [13, 24]

CNC[C@H](O)c1cccc(O)c1
1.33 and 1.38 and 1.19: fold change [11, 20]
inactive: red/green cell ratio (normalised) [1] 1.3 | outcome [2] | outcome [3] | outcome [4] | outcome [5] | outcome [6] | outcome [7] | outcome [8] | outcome [9] | outcome [10] | fold change [11, 19] 0.733 and 0.885 and 0.869 | outcome [16] | z-score [13, 23] -0.327
9300 and 10900 and 13200: cell count [11, 22]
0.52: z-score [13, 24]
1.11: normalised cell number [1, 18]
0.85: normalised cell number [1, 17]
6820 and 9660 and 11500: cell count [11, 21]
